Test results reported in PubChem BioAssay (EPA / NIEHS).
The source made the active and inactive calls. Rule for the calls: active = hit-call score of the fitted dose curve at least 0.9, where 1 is the maximum; inactive = score below 0.9.

What was measured:
Details in all cases: mRNA level, 48 h; actives raise or lower the signal
[1] = read-out: growth arrest and DNA damage 45 (GADD45A), GADD45A (gene 1647); test: LTEA_HepaRG_GADD45A: Life Technologies and Expression Analysis (LTEA) Assay for growth arrest and DNA damage 45 (GADD45A) using HepaRG (AID 2283458)
Method in brief: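 Eight-point concentration-response in HepaRG cells: 48 h chemical exposure, 0.5% DMSO vehicle, top dose 100 uM. Normalized qRT-PCR mRNA readout with bidirectional fitting relative to DMSO.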

[2] = read-out: Forkhead box O3 (FOXO3), FOXO3 (gene 2309); test: LTEA_HepaRG_FOXO3: Life Technologies and Expression Analysis (LTEA) Assay for Forkhead box O3 (FOXO3) using HepaRG (AID 2283459)
Method in brief: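 Gene-expression endpoint: FOXO3 transcript level by qRT-PCR in HepaRG cultures treated 48 h with chemicals up to 100 uM (half-log, 0.5% DMSO vehicle).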

[3] = read-out: ABC Transporter (ABCB1), ABCB1 (gene 5243); test: LTEA_HepaRG_ABCB1: Life Technologies and Expression Analysis (LTEA) Assay for ABC Transporter (ABCB1) using HepaRG (AID 2283460)
Method in brief: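 Human liver HepaRG line treated 48 h with up to 100 uM compound (eight half-log points, 0.5% DMSO); ABCB1 mRNA change fitted bidirectionally against DMSO controls.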

[4] = read-out: growth arrest and DNA damage 45 (GADD45B), GADD45B (gene 4616); test: LTEA_HepaRG_GADD45B: Life Technologies and Expression Analysis (LTEA) Assay for growth arrest and DNA damage 45 (GADD45B) using HepaRG (AID 2283461)
Method in brief: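 Values are bidirectional concentration-response fits against 0.5% DMSO controls. Underlying data: qRT-PCR mRNA levels in human HepaRG liver cells treated 48 h in serum-free induction medium, eight concentrations topping at 100 uM.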

[5] = read-out: ABC Transporter (ABCC3), ABCC3 (gene 8714); test: LTEA_HepaRG_ABCC3: Life Technologies and Expression Analysis (LTEA) Assay for ABC Transporter (ABCC3) using HepaRG (AID 2283462)
Method in brief: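 Differentiated HepaRG liver cells receive test chemicals at eight concentrations (max 100 uM) for 48 h. Expression of ABCC3 is quantified by qRT-PCR against ACTB, GAPDH and POLR2A, and activity is fitted in both directions against the DMSO control.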

[6] = read-out: ABC Transporter (ABCB11), ABCB11 (gene 8647); test: LTEA_HepaRG_ABCB11: Life Technologies and Expression Analysis (LTEA) Assay for ABC Transporter (ABCB11) using HepaRG (AID 2283463)
Method in brief: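 Using HepaRG cultures held in 0.5% DMSO, chemicals were tested at half-log dilutions from 100 uM for 48 h. Induction or suppression of ABCB11 mRNA, normalized to ACTB, GAPDH and POLR2A, was fitted bidirectionally against vehicle.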

[7] = read-out: ABC Transporter (ABCC2), ABCC2 (gene 1244); test: LTEA_HepaRG_ABCC2: Life Technologies and Expression Analysis (LTEA) Assay for ABC Transporter (ABCC2) using HepaRG (AID 2283464)
Method in brief: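 Gene expression of ABCC2 was determined by qRT-PCR in HepaRG cells exposed 48 h to chemicals (highest 100 uM, half-log dilutions). Activity was fitted in both directions relative to 0.5% DMSO vehicle.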

[8] = read-out: Broad substrate specificity ATP-binding cassette transporter ABCG2 (Homo sapiens) (UniProt Q9UNQ0); test: LTEA_HepaRG_ABCG2: Life Technologies and Expression Analysis (LTEA) Assay for ABC Transporter (ABCG2) using HepaRG (AID 2283465)
Method in brief: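 Gene expression of ABCG2 in HepaRG liver cells is quantified by qRT-PCR following 48 h exposure across an eight-point series topping at 100 uM. Values come from bidirectional fitting relative to DMSO vehicle.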

[9] = read-out: ATP-citrate lyase (ACLY), ACLY (gene 47); test: LTEA_HepaRG_ACLY: Life Technologies and Expression Analysis (LTEA) Assay for ATP-citrate lyase (ACLY) using HepaRG (AID 2283466)
Method in brief: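 ACLY expression changes in human HepaRG liver cells are quantified by qRT-PCR after 48 h exposure to test chemicals (maximum 100 uM, half-log steps). Values are fitted in both directions relative to 0.5% DMSO vehicle.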

[10] = read-out: Peroxisomal acyl-coenzyme A oxidase 1 (ACOX1) gene, ACOX1 (gene 51); test: LTEA_HepaRG_ACOX1: Life Technologies and Expression Analysis (LTEA) Assay for Peroxisomal acyl-coenzyme A oxidase 1 (ACOX1) gene using HepaRG (AID 2283467)
Method in brief: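 Human HepaRG hepatic cultures, 48 h treatment with test chemicals up to 100 uM. ACOX1 expression read by qRT-PCR relative to 0.5% DMSO vehicle.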

[11] = read-out: Alkaline Phosphatase, Placental (ALPP) gene, ALPP (gene 250); test: LTEA_HepaRG_ALPP: Life Technologies and Expression Analysis (LTEA) Assay for Alkaline Phosphatase, Placental (ALPP) gene using HepaRG (AID 2283468);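 for AC50: ALPP transcript by TaqMan qRT-PCR normalized to ACTB GAPDH and POLR2A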
Method in brief: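 Expression of ALPP was quantified by qRT-PCR against three housekeeping genes in human HepaRG cultures treated for 48 h with an eight-point concentration series up to 100 uM. Activity in either direction was fitted relative to 0.5% DMSO.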

[12] = read-out: Bcl-2 (BAD) gene, BAD (gene 572); test: LTEA_HepaRG_BAD: Life Technologies and Expression Analysis (LTEA) Assay for Bcl-2 (BAD) gene using HepaRG (AID 2283469)
Method in brief: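 Activity values reflect up- or down-regulation of BAD mRNA in human HepaRG hepatic cells treated 48 h in serum-free medium, with eight-point half-log dosing capped at 100 uM and 0.5% DMSO vehicle.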

[13] = read-out: Bcl-2 (BAX) gene, BAX (gene 581); test: LTEA_HepaRG_BAX: Life Technologies and Expression Analysis (LTEA) Assay for Bcl-2 (BAX) gene using HepaRG (AID 2283470)
Method in brief: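 Human HepaRG cells treated in duplicate for 48 h across eight concentrations (max 100 uM, 0.5% DMSO); BAX expression measured by qRT-PCR.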

[14] = read-out: adenosine kinase (ADK) gene, ADK (gene 132); test: LTEA_HepaRG_ADK: Life Technologies and Expression Analysis (LTEA) Assay for adenosine kinase (ADK) gene using HepaRG (AID 2283471)
Method in brief: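 Following 48 h exposure of HepaRG cells in 0.5% DMSO (top concentration 100 uM, duplicate wells), ADK mRNA induction or suppression was measured by qRT-PCR, normalised to ACTB/GAPDH/POLR2A, and fitted bidirectionally relative to vehicle.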

BCL2L11 (gene 10018) = test: LTEA_HepaRG_BCL2L11: Life Technologies and Expression Analysis (LTEA) Assay for Bcl-2 (BCL2L11) gene using HepaRG (AID 2283473)
Method in brief: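 Cells were plated, cultured 48 h, switched to serum-free induction medium, then dosed in duplicate for 48 h at eight half-log concentrations up to 100 uM. Lysates underwent RNA isolation and TaqMan qRT-PCR; gain or loss versus DMSO was fitted.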

[15] = read-out: Apolipoprotein A-V (APOA5) gene, APOA5 (gene 116519); test: LTEA_HepaRG_APOA5: Life Technologies and Expression Analysis (LTEA) Assay for Apolipoprotein A-V (APOA5) gene using HepaRG (AID 2283474)
Method in brief: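 Human liver HepaRG cells are treated 48 h with test chemicals (100 uM top, half-log dilutions, 0.5% DMSO). APOA5 mRNA induction or loss is measured by qRT-PCR relative to vehicle.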

[16] = read-out: Apoptosis regulator Bcl-2 (Homo sapiens) (UniProt P10415); test: LTEA_HepaRG_BCL2: Life Technologies and Expression Analysis (LTEA) Assay for Bcl-2 gene using HepaRG (AID 2283475);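 note: BCL2 transcript by TaqMan qRT-PCR normalised to ACTB GAPDH and POLR2A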
Method in brief: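 Each chemical was tested in duplicate on HepaRG cultures held in serum-free induction medium for 48 h, highest concentration 100 uM with half-log dilutions. Transcript levels came from multiplexed qRT-PCR, normalised to housekeeping genes; activity was scored in either direction relative to DMSO.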

[17] = read-out: Bcl-2 (BID) gene, BID (gene 637); test: LTEA_HepaRG_BID: Life Technologies and Expression Analysis (LTEA) Assay for Bcl-2 (BID) gene using HepaRG (AID 2283476)
Method in brief: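 Assay used HepaRG hepatic cells treated 48 h in serum-free medium with half-log dilutions from 100 uM. Endpoint: BID mRNA, qRT-PCR, normalized to ACTB/GAPDH/POLR2A.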

Caspase-3 (Homo sapiens) = Caspase-3 (Homo sapiens) (UniProt P42574); test: LTEA_HepaRG_CASP3: Life Technologies and Expression Analysis (LTEA) Assay for cysteine-aspartic acid protease (CASP3) using HepaRG (AID 2283477)
Method in brief: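 In HepaRG liver cells dosed for 48 h at up to 100 uM (eight-point, duplicate), CASP3 expression changes are scored by qRT-PCR. Activity is fitted in both directions with 0.5% DMSO as baseline.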

Measured: AC50

Sequence of Apoptosis regulator Bcl-2 (Homo sapiens) (P10415 whole entry, looked up): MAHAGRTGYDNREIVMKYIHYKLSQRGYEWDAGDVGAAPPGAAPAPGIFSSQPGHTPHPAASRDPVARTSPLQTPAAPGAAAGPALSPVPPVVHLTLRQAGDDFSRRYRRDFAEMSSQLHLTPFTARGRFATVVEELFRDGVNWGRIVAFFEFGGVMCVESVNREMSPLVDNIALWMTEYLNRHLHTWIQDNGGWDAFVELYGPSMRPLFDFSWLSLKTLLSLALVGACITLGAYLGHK
Sequence of Caspase-3 (Homo sapiens) (P42574 whole entry, looked up): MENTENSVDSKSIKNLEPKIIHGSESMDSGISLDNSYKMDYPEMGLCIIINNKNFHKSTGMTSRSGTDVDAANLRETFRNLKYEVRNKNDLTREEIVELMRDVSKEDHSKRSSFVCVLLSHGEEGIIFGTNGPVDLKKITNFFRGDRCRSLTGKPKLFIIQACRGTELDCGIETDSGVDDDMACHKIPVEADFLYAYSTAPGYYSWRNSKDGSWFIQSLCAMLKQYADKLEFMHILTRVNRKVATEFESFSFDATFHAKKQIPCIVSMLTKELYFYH
Sequence of Broad substrate specificity ATP-binding cassette transporter ABCG2 (Homo sapiens) (Q9UNQ0 whole entry, looked up): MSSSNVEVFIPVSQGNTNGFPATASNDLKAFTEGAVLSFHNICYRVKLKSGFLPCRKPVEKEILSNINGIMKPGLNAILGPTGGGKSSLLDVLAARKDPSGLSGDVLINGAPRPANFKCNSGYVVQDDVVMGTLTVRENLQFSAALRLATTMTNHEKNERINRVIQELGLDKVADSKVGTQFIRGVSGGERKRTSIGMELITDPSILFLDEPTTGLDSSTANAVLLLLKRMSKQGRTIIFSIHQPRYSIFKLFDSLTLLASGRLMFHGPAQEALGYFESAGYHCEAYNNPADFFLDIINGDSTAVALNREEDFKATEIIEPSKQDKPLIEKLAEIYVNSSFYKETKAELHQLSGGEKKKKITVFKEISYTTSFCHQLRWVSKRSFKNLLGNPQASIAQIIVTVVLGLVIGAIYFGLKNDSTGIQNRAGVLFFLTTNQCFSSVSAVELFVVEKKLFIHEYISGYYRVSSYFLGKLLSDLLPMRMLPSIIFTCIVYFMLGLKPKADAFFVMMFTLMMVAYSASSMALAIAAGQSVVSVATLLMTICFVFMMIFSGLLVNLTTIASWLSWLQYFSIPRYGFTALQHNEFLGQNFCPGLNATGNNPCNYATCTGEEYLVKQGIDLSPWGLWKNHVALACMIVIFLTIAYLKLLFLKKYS

CCCCCCCC(=O)O
active: [3] 12.4 µM | [9] 12.4 µM | [10] 12.5 µM | Caspase-3 (Homo sapiens) 12.5 µM
inactive: all other assays above

C#C[C@]1(O)CC[C@H]2[C@@H]3CCC4=CC(=O)CC[C@@H]4[C@H]3CC[C@@]21C
active: [3] 9.92 µM | [6] 0.24 µM | [7] 50 µM | [8] 15.4 µM | [11] 10.1 µM | [14] 9.92 µM | [15] 9.92 µM
inactive: all other assays above

CC(=O)CC(C)(C)O
inactive: all assays above

CN1CCN(c2ccccc2/C=C2\SCCN(c3ccc(Cl)c(Cl)c3)C2=O)CC1
active: [2] 69 µM | [4] 50 µM | [5] 11.5 µM | [6] 22.5 µM | [11] 15.8 µM | [17] 83.9 µM
inactive: all other assays above

CC(=O)NC1(c2cccc(F)c2)CCN(CC[C@@]2(c3ccc(Cl)c(Cl)c3)CN(c3ccccc3)C(=O)CO2)CC1
active: [3] 68.7 µM | [6] 20.8 µM | [7] 71.9 µM | [11] 19.6 µM | BCL2L11 (gene 10018) 59.6 µM
inactive: all other assays above

O=C(O)c1ccccc1C(c1ccc(O)cc1)c1ccc(O)cc1
inactive: all assays above

ClC1=C(Cl)C(Cl)(Cl)C(Cl)=C1Cl
inactive: all assays above

CC(O)CO (stereo unspecified)
inactive: all assays above

CCCCCCCCCCCCN1CCCC1=O
inactive: all assays above

CCCOC(=O)c1ccc(O)cc1
inactive: all assays above

CCCCCCCCOC(=O)CCCCCCCCC(=O)OCCCCCCCC
inactive: all assays above

CC[C@H](C)[C@@H](C(=O)O)n1sc2ccccc2c1=O
inactive: all assays above

Cc1oc(-c2ccccc2)nc1CCOc1ccc(C[C@H](Nc2ccccc2C(=O)c2ccccc2)C(=O)O)cc1
inactive: [12] | [13] | [15] | [16]
active: [1] 12.4 µM | [2] 64.6 µM | [3] 26.5 µM | [4] 58.4 µM | [5] 32.5 µM | [6] 23.6 µM | [7] 28.9 µM | [8] 27.7 µM | [9] 22.6 µM | [10] 27.3 µM | [11] 26.1 µM | [14] 30.5 µM | BCL2L11 (gene 10018) 84.6 µM | [17] 75.6 µM | Caspase-3 (Homo sapiens) 32.7 µM

CC(C)CCCCCCOC(=O)CCCCC(=O)OCCCCCCC(C)C
inactive: all assays above
